Targets with a hit are over-represented here; the source holds about 7,900 in all. About 0.6% of all pairs of compound and target were hits.
compound: CC1=C(C(CC(=O)N1)C2=CC=C(C=C2)C(F)(F)F)C(=O)NC3=C(C=C4C(=C3)C=NN4)F; assay: log2 fold change, soluble protein after heating vs DMSO (PISA); higher = thermal stabilisation; K562 cells, 10 uM, 30 min; active = over 0.2 and 3.5 SD of the protein, either way, in both replicates (recomputed)
Method in brief: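 Quantification of soluble protein used TMTpro 16plex LC-MS/MS, with channel sums equalised. Samples were the supernatant after 21,000xg for 90 min of pooled aliquots from K562 cells (2×10^6 cells/mL) treated with 10 μM compound for 30 min, heated for 3 min over 48°C-58°C, and extracted in PBS with 0.5% NP-40 at 4°C. Values, from duplicates, describe thermal stability against control samples on a log2 fold-change scale.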

Chain of UniProt O75956 (O75956 whole entry, looked up): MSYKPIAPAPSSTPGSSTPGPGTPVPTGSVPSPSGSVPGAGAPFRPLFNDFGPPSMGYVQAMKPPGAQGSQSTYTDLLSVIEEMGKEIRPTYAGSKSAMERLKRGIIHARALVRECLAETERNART
Chain of UniProt Q14677 (Q14677 whole entry, looked up): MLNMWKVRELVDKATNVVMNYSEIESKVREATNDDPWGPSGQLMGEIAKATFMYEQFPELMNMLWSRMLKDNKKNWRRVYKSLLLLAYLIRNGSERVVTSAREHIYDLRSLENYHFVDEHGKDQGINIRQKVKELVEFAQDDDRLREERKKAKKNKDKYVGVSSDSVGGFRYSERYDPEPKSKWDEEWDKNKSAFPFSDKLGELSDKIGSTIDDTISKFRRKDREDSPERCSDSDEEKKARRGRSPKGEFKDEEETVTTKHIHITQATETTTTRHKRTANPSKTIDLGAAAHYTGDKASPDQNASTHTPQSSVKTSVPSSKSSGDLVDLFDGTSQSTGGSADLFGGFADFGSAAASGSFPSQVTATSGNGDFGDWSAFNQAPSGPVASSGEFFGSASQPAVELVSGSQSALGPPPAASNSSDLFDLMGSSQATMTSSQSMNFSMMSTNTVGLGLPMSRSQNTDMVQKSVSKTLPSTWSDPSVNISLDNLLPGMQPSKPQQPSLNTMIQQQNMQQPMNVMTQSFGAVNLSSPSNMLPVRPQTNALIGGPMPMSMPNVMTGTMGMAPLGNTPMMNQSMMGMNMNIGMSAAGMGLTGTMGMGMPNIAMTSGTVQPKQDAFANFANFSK
Chain of UniProt P24311 (P24311 whole entry, looked up): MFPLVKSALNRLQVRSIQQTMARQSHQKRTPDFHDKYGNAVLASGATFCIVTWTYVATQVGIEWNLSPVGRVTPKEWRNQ
Chain of UniProt O95273 (O95273 whole entry, looked up): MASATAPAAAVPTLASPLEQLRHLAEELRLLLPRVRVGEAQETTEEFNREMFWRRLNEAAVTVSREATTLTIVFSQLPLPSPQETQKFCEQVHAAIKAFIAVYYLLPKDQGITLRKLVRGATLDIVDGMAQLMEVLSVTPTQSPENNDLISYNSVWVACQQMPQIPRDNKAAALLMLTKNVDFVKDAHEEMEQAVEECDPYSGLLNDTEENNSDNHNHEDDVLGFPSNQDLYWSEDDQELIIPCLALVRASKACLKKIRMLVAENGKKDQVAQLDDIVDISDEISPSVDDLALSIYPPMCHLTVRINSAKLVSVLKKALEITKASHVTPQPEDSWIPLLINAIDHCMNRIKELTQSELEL
Chain of UniProt Q13111 (Q13111 whole entry, looked up): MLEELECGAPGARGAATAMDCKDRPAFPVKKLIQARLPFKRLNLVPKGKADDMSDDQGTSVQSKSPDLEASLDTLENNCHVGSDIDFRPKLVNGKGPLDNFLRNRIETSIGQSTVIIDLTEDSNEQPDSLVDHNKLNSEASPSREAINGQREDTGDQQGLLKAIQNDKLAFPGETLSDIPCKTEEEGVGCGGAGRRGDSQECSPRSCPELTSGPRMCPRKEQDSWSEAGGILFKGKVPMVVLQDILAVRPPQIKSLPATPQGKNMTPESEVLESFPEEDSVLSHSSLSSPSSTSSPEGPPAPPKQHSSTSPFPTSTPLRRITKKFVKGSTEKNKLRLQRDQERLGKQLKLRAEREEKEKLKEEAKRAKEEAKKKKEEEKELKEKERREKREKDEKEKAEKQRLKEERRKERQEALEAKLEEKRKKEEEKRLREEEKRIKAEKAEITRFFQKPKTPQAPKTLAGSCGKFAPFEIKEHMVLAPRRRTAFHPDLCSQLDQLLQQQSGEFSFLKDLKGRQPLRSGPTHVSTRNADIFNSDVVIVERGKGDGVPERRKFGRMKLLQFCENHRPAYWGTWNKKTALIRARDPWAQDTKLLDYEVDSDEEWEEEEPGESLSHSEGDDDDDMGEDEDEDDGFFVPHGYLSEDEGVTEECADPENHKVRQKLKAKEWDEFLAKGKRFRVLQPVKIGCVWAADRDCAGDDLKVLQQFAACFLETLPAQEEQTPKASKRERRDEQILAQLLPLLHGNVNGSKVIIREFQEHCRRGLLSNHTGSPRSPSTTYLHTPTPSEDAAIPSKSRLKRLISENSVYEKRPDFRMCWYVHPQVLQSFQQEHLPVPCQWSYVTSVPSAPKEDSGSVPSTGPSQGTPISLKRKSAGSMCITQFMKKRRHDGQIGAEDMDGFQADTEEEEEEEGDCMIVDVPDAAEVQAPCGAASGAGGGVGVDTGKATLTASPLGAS
Chain of UniProt P51636 (P51636 whole entry, looked up): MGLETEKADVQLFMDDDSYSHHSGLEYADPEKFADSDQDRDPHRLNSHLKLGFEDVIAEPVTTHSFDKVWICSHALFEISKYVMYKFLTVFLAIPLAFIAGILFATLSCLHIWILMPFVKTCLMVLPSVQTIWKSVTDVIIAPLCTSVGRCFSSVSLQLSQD
Chain of UniProt P46527 (P46527 whole entry, looked up): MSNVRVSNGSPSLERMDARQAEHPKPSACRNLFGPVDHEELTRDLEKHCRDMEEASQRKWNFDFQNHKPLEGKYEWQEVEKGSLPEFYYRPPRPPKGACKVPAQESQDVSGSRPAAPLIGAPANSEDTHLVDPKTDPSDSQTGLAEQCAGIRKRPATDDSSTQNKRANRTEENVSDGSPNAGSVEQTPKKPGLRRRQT
Chain of UniProt Q9HAW4 (Q9HAW4 whole entry, looked up): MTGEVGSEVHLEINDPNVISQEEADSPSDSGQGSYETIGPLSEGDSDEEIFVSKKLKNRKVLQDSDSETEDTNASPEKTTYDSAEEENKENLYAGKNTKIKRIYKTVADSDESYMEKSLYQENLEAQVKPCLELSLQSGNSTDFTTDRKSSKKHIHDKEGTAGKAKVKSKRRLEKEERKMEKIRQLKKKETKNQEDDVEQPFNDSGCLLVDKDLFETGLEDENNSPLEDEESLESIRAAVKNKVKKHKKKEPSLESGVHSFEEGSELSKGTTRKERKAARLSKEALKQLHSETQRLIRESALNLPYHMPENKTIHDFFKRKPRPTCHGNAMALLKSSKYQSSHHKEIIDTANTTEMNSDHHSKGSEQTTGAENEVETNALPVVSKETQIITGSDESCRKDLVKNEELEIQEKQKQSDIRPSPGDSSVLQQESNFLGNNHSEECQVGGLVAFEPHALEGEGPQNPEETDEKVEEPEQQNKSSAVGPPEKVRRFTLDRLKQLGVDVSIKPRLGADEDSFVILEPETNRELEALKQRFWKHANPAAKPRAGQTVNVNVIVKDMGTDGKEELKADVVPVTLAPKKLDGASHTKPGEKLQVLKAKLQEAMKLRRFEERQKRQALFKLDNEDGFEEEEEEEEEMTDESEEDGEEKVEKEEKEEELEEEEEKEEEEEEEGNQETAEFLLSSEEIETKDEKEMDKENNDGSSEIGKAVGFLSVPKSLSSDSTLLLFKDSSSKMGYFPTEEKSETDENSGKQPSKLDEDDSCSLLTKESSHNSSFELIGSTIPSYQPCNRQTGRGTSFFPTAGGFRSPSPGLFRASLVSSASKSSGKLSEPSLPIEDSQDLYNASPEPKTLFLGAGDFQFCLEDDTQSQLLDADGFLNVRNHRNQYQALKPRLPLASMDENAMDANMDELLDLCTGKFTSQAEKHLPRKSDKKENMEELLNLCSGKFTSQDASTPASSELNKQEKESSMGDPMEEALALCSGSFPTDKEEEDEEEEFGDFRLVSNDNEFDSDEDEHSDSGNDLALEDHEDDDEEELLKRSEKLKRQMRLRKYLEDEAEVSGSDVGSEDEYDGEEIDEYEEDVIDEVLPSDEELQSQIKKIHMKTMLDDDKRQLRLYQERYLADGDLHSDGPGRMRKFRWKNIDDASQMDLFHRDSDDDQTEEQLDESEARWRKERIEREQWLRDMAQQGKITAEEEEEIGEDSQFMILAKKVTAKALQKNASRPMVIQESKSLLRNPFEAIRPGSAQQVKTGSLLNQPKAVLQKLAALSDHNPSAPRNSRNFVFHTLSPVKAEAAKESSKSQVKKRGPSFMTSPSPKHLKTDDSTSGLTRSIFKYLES
Chain of UniProt Q69YH5 (Q69YH5 whole entry, looked up): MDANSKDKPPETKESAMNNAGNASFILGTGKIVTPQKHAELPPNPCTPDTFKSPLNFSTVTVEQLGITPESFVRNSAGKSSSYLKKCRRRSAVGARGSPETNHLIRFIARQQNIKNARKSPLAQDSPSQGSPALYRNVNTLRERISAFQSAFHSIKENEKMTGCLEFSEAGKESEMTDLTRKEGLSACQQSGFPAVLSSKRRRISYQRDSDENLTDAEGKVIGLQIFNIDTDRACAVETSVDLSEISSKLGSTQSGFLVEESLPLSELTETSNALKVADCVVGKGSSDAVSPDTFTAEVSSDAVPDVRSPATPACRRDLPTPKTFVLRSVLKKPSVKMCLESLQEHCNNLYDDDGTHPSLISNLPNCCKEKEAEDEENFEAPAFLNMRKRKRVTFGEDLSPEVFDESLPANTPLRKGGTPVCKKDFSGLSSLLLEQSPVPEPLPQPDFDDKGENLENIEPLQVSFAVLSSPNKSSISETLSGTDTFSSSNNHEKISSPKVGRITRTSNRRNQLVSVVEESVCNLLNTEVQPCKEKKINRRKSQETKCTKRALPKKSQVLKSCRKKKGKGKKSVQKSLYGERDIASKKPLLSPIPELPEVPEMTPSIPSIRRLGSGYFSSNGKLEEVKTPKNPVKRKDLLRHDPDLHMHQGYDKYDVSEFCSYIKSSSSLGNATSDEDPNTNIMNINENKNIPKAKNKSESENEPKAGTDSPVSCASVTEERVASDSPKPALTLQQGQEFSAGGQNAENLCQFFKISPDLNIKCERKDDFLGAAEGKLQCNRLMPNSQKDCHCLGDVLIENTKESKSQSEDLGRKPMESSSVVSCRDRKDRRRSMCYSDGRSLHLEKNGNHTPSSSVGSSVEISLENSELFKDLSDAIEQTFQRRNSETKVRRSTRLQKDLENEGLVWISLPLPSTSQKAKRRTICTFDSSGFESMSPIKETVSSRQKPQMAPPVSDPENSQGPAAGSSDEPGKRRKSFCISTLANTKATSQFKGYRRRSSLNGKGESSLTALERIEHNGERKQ

Target | log2 fold change
CLUH, A0A494C0R8 | -0.058 (inactive)
CHAF1A (UniProt Q13111) | -0.042 (inactive)
CLINT1 isoform 3 (UniProt Q14677) | -0.002 (inactive)
CLPP (UniProt Q16740) | -0.011 (inactive)
COX7B (UniProt P24311) | -0.011 (inactive)
CLN5 (UniProt O75503) | -0.039 (inactive)
CDK19 (UniProt Q9BWU1) | -0.156 (inactive)
CAV2 (UniProt P51636) | 0.028 (inactive)
CDK5 (UniProt Q00535) | 0.038 (inactive)
CLTB (UniProt P09497) | 0 (inactive)
COG2 (UniProt Q14746) | 0.132 (inactive)
CNOT4 isoform 9 (UniProt O95628) | -0.024 (inactive)
CLASP2 (UniProt O75122) | 0.116 (inactive)
CDCA2 (UniProt Q69YH5) | -0.018 (inactive)
CDK2AP2 (UniProt O75956) | 0.03 (inactive)
CDKN1B (UniProt P46527) | 0.018 (inactive)
CORO2A (UniProt Q92828) | 0.008 (inactive)
CLUH (UniProt O75153) | -0.094 (inactive)
CNN3 (UniProt Q15417) | 0.058 (inactive)
CCNDBP1 (UniProt O95273) | 0.166 (inactive)
CLSPN (UniProt Q9HAW4) | 0.009 (inactive)
CLPTM1L (UniProt Q96KA5) | 0.042 (inactive)
CMTM3 (UniProt Q96MX0) | 0.12 (inactive)
CLN8 (UniProt Q9UBY8) | 0.043 (inactive)
